A selection: hits, their analogues and other compounds. The true share with any hit is near 3%.
KDM5B inhibitor: KDM5B demethylase inhibition | KDM5B demethylase, FDH-coupled NADH fluorescence (FDH is formaldehyde dehydrogenase) | Potency, µM (series often up to 57.7 µM), actives largely listed as inhibitors | 220,000 tested, 2.6% active | AID 1347165; note: potency is the fitted concentration of half-maximal effect; 0% is about no effect; nearly all actives have a fitted effect of over 70% in size
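Measured: NADH fluorescence change, 30 min, RT. System: KDM5BΔAP 200 nM final, H3K4me3 peptide, α-KG, Fe(II), ascorbate, NAD⁺ plus FDH, pH 7.5 HEPES. Compounds: titrated, 10 min pre-incubation with enzyme.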
IP6K1 inh: inhibitors of human IP6K1 | 140,000 tested, 0.81% active | AID 1645851 | activity change, % (series mostly up to about 58 µM) | IP6K1 kinase, ADP-Glo luminescence, 2 h; active compounds read low | Q92551; in the data active = activity change below about -25%; note: % is set by controls: 0 for no effect and ±100 for the full control effect
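ADP-Glo luminescence measures ADP made by human IP6K1 during a 2 h RT reaction with ATP/IP6 (mix at 1.3 mM/130 uM); top library doses 57.5 and 19.1 uM final.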
SNCA viab count: counter-screen for SNCA expression inhibitors: cell viability | HEK-293-SNCA-luc viability, GF-AFC fluorescence, 24 h | Potency, µM (series often up to 57.1 µM), for the others: at the top dose activity change, negative = cytotoxicity, hits mostly cytotoxic | AID 1671193 | 150,000 tested, 0.12% active;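 note: potency is the fitted concentration of half-maximal effect; 0% = DMSO-treated cells and -100% = medium-only wells without cells; nearly all actives have a fitted effect of over 30% in size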
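HEK-293-SNCA-luc cells (1500/well) plated 24 h, then exposed 24 h to a dilution series; GF-AFC added 30 min at 37C, fluorescence 405/540 nm; normalised to medium-only and DMSO wells, Hill fit.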
SNCA expr inhib: reduces expression of the alpha-synuclein gene. AID 1671194. 140,000 tested, 0.17% active. Potency, µM (series often up to 57.2 µM), for inactives: top-dose activity change, negative = inhibition, most hits filed as inhibitors. HEK-293 SNCA-luciferase knock-in, luminescence, 24 h;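 note: potency is the fitted concentration of half-maximal effect; plate controls were DMSO cells for no effect and cell-free wells for full effect; nearly all actives have a fitted effect of over 45% in size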
Numbers without * were called inactive; i = inactive; ? = inconclusive; . = no result given; [ ] = dose if it differs, or a comment. Unless noted, calls come from the whole dose curve; as a rule, active = well fitted curve in the direction sought with a large enough effect; inconclusive = small, poorly fitted or top-dose-only effect, or another doubt; inactive = no such curve, though single readings can be large; an effect the other way counts as inactive or inconclusive.

SMILES	KDM5B inhibitor	IP6K1 inh	SNCA viab count	SNCA expr inhib
CN1CCC2(C1)CN(Cc1ccccc1)c1ccc(C(=O)NC3COC3)cc12 (stereo not given)	40µM*	11	4%[87.6 µM]	-4%[87.6 µM]
Fc1ccccc1-c1noc(N2CCOCC2)n1	i	-1	-5%	29%
COc1ccccc1-c1cc2c(ccn2C)c(C(=O)NCCc2cnc[nH]2)n1	40µM*	1	-12%[87.6 µM]	23%[87.6 µM]
CCNC(=O)c1cccnc1OC1CCN(C(=O)CC)C1 (stereo not given)	i	23	11%	20%
O=C(NC1CCCN(c2ccnc3ccnn23)C1)c1ccc(Cl)cc1 (stereo not given)	.	14	-28%	-18%
O=C(Nc1ccc(Cl)cc1F)N1CCc2nc3cc[nH]n3c(=O)c2C1	32µM*	0	-1%	7%
Cc1nn(-c2ccccc2)c2c1C(C1CC1)N(C1CCN(C(=O)c3ccc(Cl)nc3)C1)C2=O (stereo not given)	.	-8	.	.
COc1ccc(-c2cc3c(cn2)CN(Cc2ccccc2)CCN3)cc1OC	32µM*	-13	-21%[87.6 µM]	102%[87.6 µM]
CC(C)c1nc2c(c(-c3ccc(Cl)cc3)n1)CCN(Cc1cccc3ccccc13)CC2	56µM*	7	0%	?
COc1cccc(CNC(=O)Cn2ccn3nc4c(c3c2=O)CCCC4)c1	25µM*	2	8%	-4%
O=C(O)Cn1ccc2cc(OCC3CCN(C(=O)C4CCCC4)CC3)cnc21	35µM*	-1	4%[87.6 µM]	-12%[87.6 µM]
Cc1cc(-c2nccc3c(=O)cc(N(C)C)oc23)ccn1	32µM*	-6	6%[87.6 µM]	45%[87.6 µM]
COc1ccc(CC(=O)N2CCCN(c3cc(-c4ccccc4)[nH]n3)CC2)cc1	22µM*	8	2%	-13%
C[C@@H](O)[C@H](N)C(=O)NCc1nc(-c2cccc(F)c2)c(-c2ccccn2)[nH]1	?	-1	-19%	3%
COc1ccc(CN2C(=O)CO[C@H]3CN(c4nccc(C)n4)C[C@H]32)cc1	35µM*	0	1%[87.6 µM]	-17%[87.6 µM]
O=C(NOCC(O)CO)c1cc(Br)c(F)c(F)c1Nc1ccc(I)cc1F (stereo not given)	.	.	-24%	4%
COCCNC(=O)C1CCN(Cc2ccccc2-c2ccc(C)c(Cl)c2)CC1	.	-12	.	.
O=C(c1ccc2cc[nH]c2c1)N1CCC2(CC1)N=C(c1cccc(Br)c1)NO2	28µM*	9	-10%	?
CCc1nc(CNCc2cccc(NC(=O)c3ccc(F)cc3)c2)cs1	i	.	.	.
c1ccc(Nc2ncc(-c3ccccc3)c3c2OCC3)cc1	i	-10	5%[87.6 µM]	117%[87.6 µM]
CC[C@@]1(O)CCN(c2nc(N)c3cc(OC)c(OC)cc3n2)C[C@H]1O	32µM*	11	-10%	-18%
CCCNC(=O)N1CC[C@@H](CC(=O)O)[C@@H](CC2=NCCc3cc(F)ccc32)C1	32µM*	2	0%[87.6 µM]	2%[87.6 µM]
COc1cccc(CN2CCCC(N3CCN(c4cccc(C(F)(F)F)c4)CC3)C2)c1O (stereo not given)	i	1	?	-12%
Cn1ncc2c(C(=O)NCCCc3ccccc3)cc(-c3ccc([S+](C)(=O)[O-])cc3)nc21	.	7	-17%	-2%
COc1ccc2c3c1C(CO)N(Cc1ccccc1)CC3=CC(C)(C)CO2 (stereo not given)	.	7	.	.
SMILES	KDM5B inhibitor	IP6K1 inh	SNCA viab count	SNCA expr inhib
O=C(Nc1ccc(F)c(F)c1)N1CCc2c(c3ccccc3n2CC2CC2)C1	22µM*	-7	-10%	?
N#Cc1cccc(NC(=O)N2CCc3c(nc(-c4ccc(F)cc4)[nH]c3=O)C2)c1	20µM*	26	0%	2%
COc1ccc2c(c1)CN(Cc1ccccc1)C(=O)CCN2CC(O)COc1ccccc1 (stereo not given)	.	-14	.	.
COc1ccc(CN2CCNc3cc(-c4ccccc4)ncc3C2)cc1O	i	-6	-29%[87.6 µM]	58%[87.6 µM]
CCOc1nccnc1NC1CCN(C(=O)Cc2cccs2)CC1	32µM*	-3	-2%	4%
COc1cncc(-c2nc(-c3c(C)noc3C)cc3c2cc(C)n3CCN(C)C)c1	40µM*	-18	-27%[87.6 µM]	25%[87.6 µM]
c1ccc(CN2CCn3c(nnc3C3CCNCC3)C2)cc1	100µM*	-9	4%[87.6 µM]	3%[87.6 µM]
CN(C)c1ncc2c(n1)CCCC2NC(=O)CN1C(=O)NC(C)(C)C1=O (stereo not given)	?	-7	-2%	18%
Cc1ccc(-c2cc3c(=O)n(CCNC(=O)c4ccc[nH]c4=O)ccn3n2)cc1C	35µM*	-10	-14%	-10%
CCc1noc(CN(CC)C(=O)c2cc(-c3ccccc3)nn2C)n1	i	0	1%	16%
c1cn(CCc2noc(C3CCCO3)n2)c(-c2nc3c(s2)CCCC3)n1 (stereo not given)	32µM*	3	-3%	4%
O=C(NCCN1CCCCC1)c1ccc(-c2ccc(N3CCSCC3)nc2)cc1	28µM*	-1	3%	59%
CCOC(=O)c1cccc(NCC2=CC(C)(C)COc3ccc(OC)cc32)c1	.	26	.	.
COc1ccc(CNC(=O)Cn2nc(C)c3sc(-c4ccccc4)nc3c2=O)cc1	?	4	3%	25%
Cn1c(=O)c2c(ncn2CC(COCc2ccccc2F)OCc2ccccc2F)n(C)c1=O (stereo not given)	i	.	.	.
CN(C)c1ccc(C(=C2C=CC(=[N+](C)C)C=C2)c2ccc(N(C)C)cc2)cc1	.	-58*	?	?
COCCNc1nc(NCc2ccccc2OC)c2cnn(C)c2n1	?	-10	5%	7%
CCN(C(=O)CCC(=O)N1CCc2nc3cc(-c4ccc(OC)cc4)[nH]n3c(=O)c2C1)c1ccccc1	7.1µM*	0	-1%	?
O=C(c1ccc(F)cc1)N1Cc2[nH]cnc2C[C@H]1c1nc(-c2ccc3c(c2)OCO3)no1	40µM*	-12	-10%[87.6 µM]	?
Cc1cccc(CSc2nnc(CCCCCN)o2)c1	i	-18	7%	14µM*
Cc1ccc(CN2CCN(c3nc(C)ccc3C#N)CC2CCO)cc1 (stereo not given)	18µM*	2	1%	5%
Cn1ncc2c(C(=O)NCc3ccccc3)cc(-c3cccc(F)c3)nc21	.	4	.	.
Cn1cnnc1CC1CCN(C(=O)CCc2nc3ccccc3[nH]c2=O)CC1	25µM*	4	6%	0%
COc1ccc(-c2cc(C(=O)Nc3cccc(F)c3)c3cnn(C)c3n2)cc1	.	7	.	.
O=C(NCc1ccccc1)c1nc2sccn2c1-c1ccncc1	.	4	-1%[87.6 µM]	28%[87.6 µM]
Cc1ccc(-c2ccc3nnc(CNC(=O)c4ccoc4)n3n2)cc1C	16µM*	-2	1%	31%
Cc1ccc(NC(=O)N2CCc3c(c4ccccc4n3C)C2)cc1C	32µM*	-2	4%	-23%
COC[C@@H]1CN(C(=O)CN2CCOCC2)C[C@H]1c1ccncc1	i	-5	9%	-5%

Screening data: PubChem BioAssay, National Center for Advancing Translational Sciences (NCATS)
